The list is not random: actives were taken first. Their share in the collection is about 3%.
HBB splicing: hemoglobin beta splicing modulation | HBB splicing reporter cell assay, activation; EGFP reporter with mutant IVS2-654 intron; response scale: normalised to 500 nM splice-correcting PNA | Potency, µM (titrated, usually from 46.1 µM), for the others: top-dose activation, usual class: activators | hit rate 0.06% among 65,000; further: potency means the concentration at half of the fitted maximal effect; 0% is about no effect
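HeLa cells stably expressing EGFP interrupted by mutant beta-globin intron 2 (IVS2-654), 500/well in 2% FCS. Treated with compound for 2 days at 37C. Splicing correction scored as total well GFP intensity (488 nm excitation, 500-520 nm emission); 500 nM antisense PNA served as control.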
HEK293 cAMP cs: counter-screen for TSHR agonists: cAMP increase in parental HEK293. hit rate 2.5% among 73,000. parental HEK293 CNG cAMP sensor, membrane potential fluorescence. AID 938. Potency, µM (titrated, usually from 57.1 µM), inactives show top-dose activation, hits mostly activators; further: potency means the concentration at half of the fitted maximal effect; % of control where 0% means no effect; nearly all actives have a fitted effect of over 55% in size
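Counterscreen for endogenous-receptor signalling: CNG-channel HEK 293 cells report cAMP rise by membrane depolarization. After 60 min dye equilibration with 100 uM RO 20-1724, compounds incubated 30 min before bottom-read fluorescence at 590 nm.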
Ub-GFP proteasome: inhibits proteasome, raising ubiquitin-GFP reporter fluorescence. Ubiquitin-GFP reporter cells, proteasome inhibition, GFP fluorescence; response scale: untreated = 0%, 10 µM MG-132 = 100%. Potency, µM (top dose mostly 45.9 µM), for the others: top-dose activation (GFP accumulation), usual class: activators. 67,000 tested, under 10 active. AID 526; active means well fitted activation curve with a large enough effect, not every such curve was filed as active; inconclusive means small, poorly fitted or top-dose-only effect, or another doubt; inactive means no such curve, though single readings can be large or run the other way; further: potency means the concentration at half of the fitted maximal effect
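U2OS cells expressing ubiquitin(G76V)-GFP, seeded overnight in 0.5% FBS medium, then treated 4 hr at 37 C across 46 uM to 2.9 nM. GFP-positive cells counted by laser cytometry (488 ex/515 em); %activity scaled between basal and 10 uM MG-132.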
TSHR agonist: TSH receptor (human) agonism. hit rate 0.48% among 73,000. Potency, µM (highest dose often 57.1 µM), inactives show top-dose activation, usual class: activators. AID 926. HEK293-CNG-TSHR cells (CNG channel as cAMP sensor), membrane potential dye, cAMP; active means well fitted activation curve with a large enough effect in the main read-out, with a control signal flat, not every such curve was filed as active; inconclusive means small, poorly fitted or top-dose-only effect, or a change in a side signal; inactive means no such curve, though single readings can be large or run the other way; % of control where 0% means no effect;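 further: the control signal comes from parental cells without the receptor; potency means the concentration at half of the fitted maximal effect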
Target sequence (P16473 whole entry, looked up): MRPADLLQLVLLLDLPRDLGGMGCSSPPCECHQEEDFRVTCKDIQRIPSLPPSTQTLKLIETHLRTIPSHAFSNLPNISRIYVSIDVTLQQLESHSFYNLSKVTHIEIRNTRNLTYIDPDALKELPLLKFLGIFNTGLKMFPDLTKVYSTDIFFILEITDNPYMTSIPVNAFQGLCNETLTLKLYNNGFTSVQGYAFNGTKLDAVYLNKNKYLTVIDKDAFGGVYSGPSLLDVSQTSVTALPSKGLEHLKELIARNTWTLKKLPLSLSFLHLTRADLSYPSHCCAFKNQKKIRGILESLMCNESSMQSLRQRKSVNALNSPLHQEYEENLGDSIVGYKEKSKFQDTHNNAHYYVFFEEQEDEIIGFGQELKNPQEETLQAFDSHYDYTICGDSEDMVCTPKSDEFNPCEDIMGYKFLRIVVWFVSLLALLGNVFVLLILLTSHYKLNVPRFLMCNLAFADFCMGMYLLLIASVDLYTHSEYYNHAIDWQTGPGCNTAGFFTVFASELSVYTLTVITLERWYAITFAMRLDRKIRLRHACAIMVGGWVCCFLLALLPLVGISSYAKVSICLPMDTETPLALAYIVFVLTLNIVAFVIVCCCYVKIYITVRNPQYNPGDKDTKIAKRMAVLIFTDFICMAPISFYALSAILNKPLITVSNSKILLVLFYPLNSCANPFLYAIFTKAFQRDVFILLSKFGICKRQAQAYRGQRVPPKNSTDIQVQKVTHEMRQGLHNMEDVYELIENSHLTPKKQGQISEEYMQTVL
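HEK 293 cells stably expressing TSHR and a modified CNG channel, with CNG-only parental cells as counterscreen, were preloaded 60 min at room temperature with membrane potential dye containing 100 uM RO 20-1724. Compound exposure was 30 min, and depolarization was read as fluorescence at 590 nm.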
Epigenetic mod: epigenetic modulators derepressing GFP locus in mouse cells | Potency, µM (doses to about 46.1 µM), for inactives: at the highest dose GFP derepression (activation) | mouse C127i GFP locus derepression, cytometry, 30 h | AID 597 | hit rate 0.09% among 68,000; further: % of control where 0% means no effect
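Read-out is the number of GFP-positive cells, scored as fluorescent objects 20 to 120 um wide, reflecting derepression of a silenced CMV-GFP reporter in murine C127i cells after 30 h compound exposure at 37 C.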
parental cAMP: counter-screen for TSH receptor agonists: cAMP in parental HEK293 cells; activity change, negative = inhibition, % at 32.9 µM; parental HEK293 CNG biosensor, cAMP membrane potential fluorescence; shares compounds with TSHR agonist; AID 953; 150 tested, under 10 active
Active calls of the source: *; u = inconclusive; x = no result shown; [ ] = remark or other dose. Unless noted, the call rests on the fitted dose curve; in most records, active means well fitted curve in the direction sought with a large enough effect; inconclusive means small, poorly fitted or top-dose-only effect, or another doubt; inactive means no such curve, though single readings can be large; an effect the other way counts as inactive or inconclusive.

SMILES	HBB splicing	HEK293 cAMP cs	Ub-GFP proteasome	TSHR agonist	Epigenetic mod	parental cAMP
O=C(Nc1ccc(N2CCOCC2)cc1)C1CC1	-2%	3%	-3%	-2%	-3%	5[25.6 µM]
O=C(Cc1ccccc1)N1CCCC(c2nc(-c3cccs3)no2)C1 (stereo not given)	-1%	u	3%	u	0%	x
Cc1noc(C)c1-c1nc(Nc2ccc(F)cc2)c2ccccc2n1	0%	-4%	-3%	4%	6%[9.22 µM]	x
COc1ccc(S(=O)(=O)NCCC(=O)NCc2ccc(F)cc2)cc1	-1%[57.5 µM]	1%	-1%	x	2%	-9
NC(=O)c1nsc(C(=O)N(CC(=O)NCc2ccc3c(c2)OCO3)C2CCCC2)c1N	x	13%	11%	13µM*	-2%	7
O=C(NC12CC3CC(CC(C3)C1)C2)N1CCN(C(=O)C2CCCO2)CC1 (stereo not given)	-1%	0%	-2%	-2%	0%	x
Cc1ccc(C)c(N(C(=O)Cn2nnc(-c3cccs3)n2)C(C(=O)NC2CC2)c2ccc(C)o2)c1 (stereo not given)	x	28%	0%	7.9µM*	-1%	u
c1ccc(-c2nnc3sc(-c4ccncc4)nn23)cc1	-2%	-6%	-3%	-1%	-3%	x
CN(Cc1ccco1)c1nc(-c2ccccc2Cl)nc2ccccc12	2%	23%	-2%	18%	2%[9.22 µM]	x
Cc1cc(-n2c(C)cc(C(=O)CSc3nnnn3-c3ccc(Cl)cc3)c2C)no1	2%	12%	-2%	x	1%	14
Cc1ccc(C)c(Cn2c(C(C)O)nc3ccccc32)c1 (stereo not given)	0%	18%	9%	4µM*	2%	-3
Cc1cccc2c1Oc1ccccc1[C@@H]2NC(=O)c1ccc([N+](=O)[O-])cc1	-2%[9.22 µM]	u	-3%[9.17 µM]	u	4%[9.22 µM]	x
COc1cccc(C(c2nnnn2Cc2ccccc2)N2CCN(C(=O)c3ccco3)CC2)c1OC (stereo not given)	0%[57.5 µM]	15%	-1%	25µM*	0%	-4
O=C(O)/C=C\c1cnc[nH]1	1%	u	0%	u	-2%	x
CCN(c1ccccc1)S(=O)(=O)c1ccc(Oc2ccc(-n3ccnc3)cc2)nc1	0%[57.5 µM]	20%	2%	25µM*	-1%	-2
NC(=Nc1ccccc1)NC(=O)c1nc(Cl)c(N)nc1N	-2%	7%	2%	8%	-1%	x
COC(=O)C/C=C\[C@@H](C)[C@@H](/C=N\O[C@@H](C)c1cn([C@H]2COC[C@H]2O)nn1)NS(=O)(=O)c1ccc(C)cc1	-1%[9.22 µM]	-3%[11.4 µM]	x	-2%[11.4 µM]	x	x
COc1ccc(-c2nc3cnc(N4CCOCC4)nc3n(CCc3ccccc3)c2=O)cc1	3%	22%	28%	7%	3%[9.22 µM]	x
COCCNC(=O)C(c1ccc(C)o1)N(C(=O)c1snc(C(N)=O)c1N)c1ccc(C)cc1 (stereo not given)	x	9%	-2%	32µM*	-2%	12
N[C@H](Cc1ccc(F)cc1)C(=O)O	2%	8%	8%	8%	1%	x
OC[C@@H]1O[C@@H](n2cnc3c(N[C@@H]4C[C@@H]5CC[C@H]4C5)ncnc32)[C@@H](O)[C@H]1O	-1%	18%	-3%	-6%	2%	x
O=S1(=O)N=C(Oc2ccccc2)c2ccccc21	4%	9%	-1%	0%	u	-7[25.6 µM]
Cc1nc2ccc(NC(=O)c3ccc(S(=O)(=O)N4CCOCC4)cc3)cc2s1	-2%	31%	-6%	26%	8%	u
Cn1c(=O)c2c(nc(N3CCNCC3)n2Cc2cccc3ccccc23)n(C)c1=O	x	2%	-4%	-9%	-2%	x
CCn1c(SCC(=O)N2CCc3ccccc3C2)nc2c1c(=O)n(C)c(=O)n2C	0%[57.5 µM]	8%	1%	0%	0%	x
CC(C)CC(=O)Nc1cccc(-c2cn3ccsc3n2)c1	-1%	0%	-11%	16µM*	-2%	-9
